This is part of a sample that, as a whole, favours compounds with a hit. Of some 83,000 tested, about 20% had one in any assay.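 48-hour exposure, single concentration, 96-well plates; percent growth endpoint where 0 means no net growth. Active: below 10.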 A number with no mark means an inactive call. Calls of active or inactive are those of the source.

Holding throughout (assay): NCI-60 one-dose screen, 48 h (100 = growth as untreated, 0 = no growth, -100 = all killed)
The subject of one experiment is SK-MEL-2 melanoma. As to conditions: 10 µM unless noted.
For another experiment, the system named is EKVX NSCLC. The note with it: 10 µM unless noted.
The subject of a further experiment is SN12C renal. The note with it: 10 µM unless noted.
The test system of the next experiment is UO-31 renal. As to conditions: 10 µM unless noted.
Another experiment relates to ACHN renal. As to conditions: 10 µM unless noted.
In the next experiment the test system is CAKI-1 renal. The note with it: 10 µM.
The next experiment deals with A498 renal. The note with it: 10 µM unless noted.
A further experiment relates to CCRF-CEM leukemia. As to conditions: 10 µM unless noted.
A further experiment has as its system MOLT-4 leukemia. As to conditions: 10 µM unless noted.
For another experiment, the system named is SR leukemia. The note with it: 10 µM unless noted.
The subject of another experiment is RPMI-8226 leukemia. The note with it: 10 µM unless noted.
In another experiment the test system is OVCAR-8 ovarian. As to conditions: 10 µM unless noted.
The next experiment concerns OVCAR-5 ovarian. The note with it: 10 µM unless noted.
Another experiment concerns OVCAR-4 ovarian. As to conditions: 10 µM unless noted.
The next experiment has as its system SK-OV-3 ovarian. As to conditions: 10 µM unless noted.
The test system of another experiment is IGROV1 ovarian. The note with it: 10 µM unless noted.
The next experiment has as its system OVCAR-3 ovarian. As to conditions: 10 µM unless noted.
Another experiment deals with NCI/ADR-RES ovarian. The note with it: 10 µM unless noted.
The subject of another experiment is HS 578T breast. The note with it: 10 µM unless noted.

`Cc1cn(-c2cc(C(=O)Nc3cccc(-n4ccc5c(NC(=O)c6ccccc6)nccc54)c3)cc(C(F)(F)F)c2)cn1`: the growth in the experiment with SK-MEL-2 melanoma is 11.2%; with EKVX NSCLC, 45.6%; in the experiment with SN12C renal it was 21.7%; in the experiment with UO-31 renal, 15.5%; in the experiment with ACHN renal it was 27.6%; with CAKI-1 renal, 2.7% (active). In addition, the growth in the experiment with A498 renal is 16.1%; in the experiment with CCRF-CEM leukemia, -21.7% (active); with MOLT-4 leukemia, 12.4%; with SR leukemia, -24.9% (active); with RPMI-8226 leukemia, -51.7% (active); in the experiment on OVCAR-8 ovarian it was 4.81% (active). In addition, the growth was 35.6% with OVCAR-5 ovarian; 75.7% in the experiment on OVCAR-4 ovarian; 13.1% with SK-OV-3 ovarian; 7.51% (active) in the experiment with IGROV1 ovarian; -67.7% (active) in the experiment on OVCAR-3 ovarian; 4.71% (active) in the experiment with NCI/ADR-RES ovarian.

`O=C(Nc1ccc(-n2ccc3c(NC(=O)c4ccccc4)nccc32)cc1)c1ccc(Cl)c(C(F)(F)F)c1`: the growth in the experiment with SK-MEL-2 melanoma was 53.4%; in the experiment with EKVX NSCLC it was 72.8%; in the experiment on SN12C renal, 47.9%; in the experiment with UO-31 renal, 36.6%; with ACHN renal it was 37.1%; with CAKI-1 renal, 26.3%. For the same compound, the growth in the experiment on A498 renal is 63.6%; in the experiment with CCRF-CEM leukemia, -9.57% (active); with MOLT-4 leukemia it was 8.54% (active); with SR leukemia, -28.7% (active); in the experiment with RPMI-8226 leukemia, -17.3% (active); in the experiment on OVCAR-8 ovarian, 23%. Besides, the growth with OVCAR-5 ovarian was 62.9%; in the experiment on OVCAR-4 ovarian it was 88.5%; in the experiment with SK-OV-3 ovarian, 53.9%; in the experiment with IGROV1 ovarian it was 36%; with OVCAR-3 ovarian, 22.9%; with NCI/ADR-RES ovarian, 22.9%.

As for `COc1cccc(-c2nc3sccn3c2-c2ccnc(NCCNC(=O)Nc3cccc(C(F)(F)F)c3)n2)c1`, the growth with SK-MEL-2 melanoma is 61.9%; in the experiment with EKVX NSCLC, 61.5%; in the experiment with SN12C renal, 68.8%; with UO-31 renal, 39.7%; in the experiment with ACHN renal, 46.2%; in the experiment on CAKI-1 renal it was 40%. The growth with A498 renal was 61.6%; with CCRF-CEM leukemia, 27%; with MOLT-4 leukemia, 36.7%; in the experiment with SR leukemia, 38.5%; in the experiment on RPMI-8226 leukemia it was 20.4%; in the experiment with OVCAR-8 ovarian, 21.3%. The growth in the experiment with OVCAR-5 ovarian was 103%; with OVCAR-4 ovarian, 91.1%; in the experiment with SK-OV-3 ovarian, 78.6%; with IGROV1 ovarian, 50.9%; with OVCAR-3 ovarian, 66.3%; with NCI/ADR-RES ovarian, 27.2%.

In the case of `O=C(Nc1ccc(-n2ccc3c(NC(=O)c4ccccc4)nccc32)cc1)Nc1ccc(Cl)c(Cl)c1`, the growth in the experiment with SK-MEL-2 melanoma is -42.4% (active); in the experiment on EKVX NSCLC, 39.5%; in the experiment on SN12C renal it was 10.7%; in the experiment with UO-31 renal it was -61.4% (active); in the experiment on ACHN renal, 2.67% (active); in the experiment with CAKI-1 renal it was -57.7% (active). Further, the growth was 68.2% in the experiment with A498 renal; -34.6% (active) in the experiment on CCRF-CEM leukemia; 9.08% (active) in the experiment on MOLT-4 leukemia; -30.3% (active) with SR leukemia; -49.6% (active) in the experiment with RPMI-8226 leukemia; -45% (active) with OVCAR-8 ovarian. For the same compound, the growth in the experiment on OVCAR-5 ovarian is 50%; in the experiment with OVCAR-4 ovarian it was -4.39% (active); in the experiment on SK-OV-3 ovarian, 59.7%; in the experiment on OVCAR-3 ovarian, -79.6% (active); in the experiment with NCI/ADR-RES ovarian it was -34.4% (active).

Turning to `O=C(Nc1ccc(-n2cc(-c3ccncc3)c(-c3ccc(O)c(Cl)c3)n2)cc1)Nc1cccc(Cl)c1Cl`, the growth in the experiment with SK-MEL-2 melanoma was 66.8%; in the experiment on EKVX NSCLC, 44.9%; in the experiment on SN12C renal, 83.1%; in the experiment on UO-31 renal, 57.2%; in the experiment on ACHN renal it was 47.8%; in the experiment with CAKI-1 renal, 67.3%. In addition, the growth is 68.7% in the experiment with A498 renal; 38.2% in the experiment with CCRF-CEM leukemia; 39.1% in the experiment with MOLT-4 leukemia; 74% in the experiment on SR leukemia; 12.7% with RPMI-8226 leukemia; 62% with OVCAR-8 ovarian. The growth is 101% in the experiment with OVCAR-5 ovarian; 78.7% with OVCAR-4 ovarian; 81.7% in the experiment with SK-OV-3 ovarian; 77.9% in the experiment with IGROV1 ovarian; 55.3% in the experiment with OVCAR-3 ovarian; 66.7% with NCI/ADR-RES ovarian.

Consider `Nc1nccc2c1ccn2-c1cccc(NC(=O)c2ccc(N3CCOCC3)c(C(F)(F)F)c2)c1`, for which the growth in the experiment on SK-MEL-2 melanoma was -6.68% (active); in the experiment on EKVX NSCLC, 44.4%; in the experiment with SN12C renal, 25.6%; with UO-31 renal, 7.5% (active); in the experiment on ACHN renal, 13.3%; in the experiment with CAKI-1 renal it was -0.708% (active). Also, the growth with A498 renal is -12.9% (active); in the experiment on CCRF-CEM leukemia, 7.34% (active); in the experiment with MOLT-4 leukemia, 9.73% (active); with SR leukemia it was -13.4% (active); with RPMI-8226 leukemia, -40.9% (active); with OVCAR-8 ovarian, 0.868% (active). Further, the growth is 32.6% in the experiment with OVCAR-5 ovarian; 78.5% with OVCAR-4 ovarian; 16.6% in the experiment on SK-OV-3 ovarian; 28.1% with IGROV1 ovarian; -27.2% (active) with OVCAR-3 ovarian; -2.74% (active) with NCI/ADR-RES ovarian.

As to `O=C(Nc1cccc(-n2ccc3c(NC(=O)c4ccccc4)nccc32)c1)c1cccc(C(F)(F)F)c1`, the growth with SK-MEL-2 melanoma was 18.8%; with EKVX NSCLC, 43.4%; with SN12C renal, 25%; in the experiment with UO-31 renal, 22.4%; with ACHN renal, 24.7%; in the experiment with CAKI-1 renal, 9.21% (active). Also, the growth in the experiment with A498 renal was 7.75% (active); in the experiment on CCRF-CEM leukemia, 8.28% (active); in the experiment on MOLT-4 leukemia, 13.1%; in the experiment on SR leukemia, 1.05% (active); with RPMI-8226 leukemia, -36.1% (active); with OVCAR-8 ovarian it was 3.8% (active). The growth in the experiment with OVCAR-5 ovarian is 32.5%; in the experiment with OVCAR-4 ovarian it was 72.9%; with SK-OV-3 ovarian, 12.1%; in the experiment on IGROV1 ovarian, 15.9%; in the experiment with OVCAR-3 ovarian it was -8.09% (active); with NCI/ADR-RES ovarian, -1.18% (active).

For `Cc1cc(O[C@@H]2O[C@@H](C)[C@H](O)[C@@H](O)[C@H]2O)c2c3c(c(O[C@@H]4O[C@@H](C)[C@H](O)[C@@H](O)[C@H]4O)cc2c1)C(=O)c1c(O)cccc1C3=O`, the growth with SK-MEL-2 melanoma was 90.4%; in the experiment with EKVX NSCLC, 76.7%; in the experiment with SN12C renal, 54.2%; with UO-31 renal, 11.7%; with ACHN renal, 47.2%; in the experiment on CAKI-1 renal it was 60.3%. In addition, the growth in the experiment with A498 renal was -53% (active); in the experiment with CCRF-CEM leukemia, 82.6%; with MOLT-4 leukemia, 68.8%; in the experiment on SR leukemia, 82.6%; with RPMI-8226 leukemia, 57.2%; in the experiment with OVCAR-8 ovarian, 22.9%. Further, the growth in the experiment with OVCAR-5 ovarian was 98.5%; in the experiment with OVCAR-4 ovarian, 81.8%; in the experiment on SK-OV-3 ovarian it was 83.6%; in the experiment on IGROV1 ovarian, 89.3%; in the experiment with OVCAR-3 ovarian, 93.7%; in the experiment on HS 578T breast, -12.8% (active). For the same compound, the growth with NCI/ADR-RES ovarian is 36.4%.
